Here are results for ten compounds from PubChem BioAssay (NCI).

Test [1] is described as follows: NCI Yeast Anticancer Drug Screen. Data for the rad50 strain (AID 155).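 Also: 0% = growth of vehicle-only cultures of the same strain.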 The following applies: S. cerevisiae rad50 strain growth inhibition, hits give high values. The procedure, abridged:
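Relative growth inhibition (compound vs vehicle) was measured in yeast with a defined repair-gene alteration.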

Test [2] in a line: NCI Yeast Anticancer Drug Screen. Data for the mec2-1 strain (AID 157). The following applies: S. cerevisiae mec2-1 strain, hits give high values. A digest of the protocol: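 Cells of the genetically defined mec2-1 yeast strain are incubated with test compound. Inhibition of growth is calculated against vehicle-treated controls.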
Test [3] is described as follows: NCI Yeast Anticancer Drug Screen. Data for the sgs1 mgt1 strain (AID 161).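 Also: 0% = growth of cultures given vehicle only.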 The following applies: S. cerevisiae sgs1 mgt1 strain, hits give high values. A digest of the protocol: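 Test agents were incubated with a DNA-repair-mutant yeast strain. Growth was then read and compared against vehicle-treated controls.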
Test [4] in a line: NCI Yeast Anticancer Drug Screen. Data for the cln2 rad14 strain (AID 165).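 Also: 0% = growth equal to vehicle treated cultures.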 The following applies: S. cerevisiae cln2 rad14 strain, hits give high values. A digest of the protocol: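 The screen exposed genetically defined yeast (cln2 rad14) to test compounds and scored growth inhibition relative to vehicle-treated controls.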
A short description of test [5]: NCI Yeast Anticancer Drug Screen. Data for the bub3 strain (AID 167). Conditions: S. cerevisiae bub3 mutant strain, hits give high values. The procedure, abridged:
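Screening used yeast with an engineered genetic alteration affecting cell cycle control. Compound-exposed cultures were compared with vehicle cultures, and reduced growth was taken as inhibition.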

A short description of test [6]: NCI Yeast Anticancer Drug Screen. Data for the mlh1 rad18 strain (AID 175). The following applies: S. cerevisiae mlh1 rad18 strain growth inhibition, hits give high values. A digest of the protocol: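 Compound-treated yeast growth, normalised to vehicle controls. Strain bears defined DNA repair mutations.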
Where [7] appears, read: at 5.0 µM (retest, dose inferred, filed as 0.5).
[8] abbreviates: at 50.0 µM (retest, dose inferred, filed as 5.0).

The structures appear in SMILES notation. Compounds without any hit were thinned out: in the full panel of roughly 79,000, 15% have a hit. Values without a mark were called inactive. Active and inactive are the calls of the source. Rule as the data show it: active = growth inhibition above about 70%; inactive = the rest.

In the case of `O=C(Nn1cc(F)c(=O)[nH]c1=O)C12CC3CC(CC(C3)C1)C2`, the growth inhibition in test [1] (setting [7]) is 41%; in test [1] (setting [8]), 92% (active); in test [1] (at 50.0 µM), 21.8%; in test [2] (setting [7]) it was 20%; in test [2] (setting [8]), 96% (active); in test [2] (at 50.0 µM), 51.4%. Moreover, the growth inhibition in test [3] (setting [7]) was 42%; in test [3] (setting [8]), 96% (active); in test [3] (at 50.0 µM), 91.4% (active); in test [4] (setting [7]), 20%; in test [4] (setting [8]), 52%; in test [4] (at 50.0 µM), 86.1% (active). For the same compound, the growth inhibition in test [5] (setting [7]) is 41%; in test [5] (setting [8]) it was 90% (active); in test [5] (at 50.0 µM), 87.5% (active); in test [6] (setting [7]), 41%; in test [6] (setting [8]), 97% (active); in test [6] (at 50.0 µM), 57.9%.
With `O=C1C(Cl)=C(N2C(=O)CCC2=O)C(=O)c2ccccc21`, the growth inhibition in test [1] (setting [7]) was 77% (active); in test [1] (setting [8]), 98% (active); in test [1] (at 50.0 µM), 87.6% (active); in test [2] (setting [7]) it was 99% (active); in test [2] (setting [8]), 99% (active); in test [2] (at 50.0 µM), 90.4% (active). Also, the growth inhibition was 99% (active) in test [3] (setting [7]); 100% (active) in test [3] (setting [8]); 91.6% (active) in test [3] (at 50.0 µM); 94% (active) in test [4] (setting [7]); 99% (active) in test [4] (setting [8]); 89.4% (active) in test [4] (at 50.0 µM). In addition, the growth inhibition was 100% (active) in test [5] (setting [7]); 99% (active) in test [5] (setting [8]); 88.9% (active) in test [5] (at 50.0 µM); 72% (active) in test [6] (setting [7]); 98% (active) in test [6] (setting [8]); 89% (active) in test [6] (at 50.0 µM).
As for `CC[C@@]1(OP(=O)(O)O)C(=O)OCc2c1cc1n(c2=O)Cc2cc3ccccc3nc2-1`, the growth inhibition in test [1] (setting [7]) is 89% (active); in test [1] (setting [8]), 92% (active); in test [1] (at 50.0 µM), 79.2% (active); in test [2] (setting [7]), 33%; in test [2] (setting [8]), 95% (active); in test [2] (at 50.0 µM), 87.1% (active). For the same compound, the growth inhibition in test [3] (setting [7]) was 6%; in test [3] (setting [8]), -37%; in test [3] (at 50.0 µM), 80.7% (active); in test [4] (setting [7]) it was -11%; in test [4] (setting [8]) it was -58%; in test [4] (at 50.0 µM), 67%. The growth inhibition in test [5] (setting [7]) was 14%; in test [5] (setting [8]), -15%; in test [5] (at 50.0 µM) it was 77.2% (active); in test [6] (setting [7]), 49%; in test [6] (setting [8]), 86% (active); in test [6] (at 50.0 µM), 74.2% (active).
Turning to `Cc1c2c(c(C)c3c1sc1ccccc13)CCN=C2`, the growth inhibition was 9% in test [1] (setting [7]); 98% (active) in test [1] (setting [8]); 55.5% in test [1] (at 50.0 µM); -14% in test [2] (setting [7]); 98% (active) in test [2] (setting [8]); 49.9% in test [2] (at 50.0 µM). The growth inhibition in test [3] (setting [7]) was -1%; in test [3] (setting [8]), 98% (active); in test [3] (at 50.0 µM) it was 57.6%; in test [4] (setting [7]), -21%; in test [4] (setting [8]), 98% (active); in test [4] (at 50.0 µM), 94.9% (active). The growth inhibition in test [5] (setting [7]) is -5%; in test [5] (setting [8]), 98% (active); in test [5] (at 50.0 µM), 92.8% (active); in test [6] (setting [7]), -8%; in test [6] (setting [8]) it was 99% (active); in test [6] (at 50.0 µM), 57.2%.
For `Clc1cccc(Cl)c1C(Nc1nncs1)Nc1nncs1`, the growth inhibition in test [1] (setting [7]) was 0%; in test [1] (setting [8]), 85% (active); in test [1] (at 50.0 µM), 93.2% (active); in test [2] (setting [7]), -9%; in test [2] (setting [8]), 51%; in test [2] (at 50.0 µM) it was 79.8% (active). Besides, the growth inhibition is 0% in test [3] (setting [7]); 55% in test [3] (setting [8]); 88.2% (active) in test [3] (at 50.0 µM); 8% in test [4] (setting [7]); 42% in test [4] (setting [8]); 72.9% (active) in test [4] (at 50.0 µM). Moreover, the growth inhibition in test [5] (setting [7]) was -11%; in test [5] (setting [8]), 56%; in test [5] (at 50.0 µM), 53%; in test [6] (setting [7]), 0%; in test [6] (setting [8]), 94% (active); in test [6] (at 50.0 µM), 97.3% (active).
As for `CNCC(OB(c1ccccc1)c1ccccc1)c1ccccc1` (stereo not given), the growth inhibition in test [1] (setting [7]) is 4%; in test [1] (setting [8]), 99% (active); in test [1] (at 50.0 µM), -22.9%; in test [2] (setting [7]), 12%; in test [2] (setting [8]) it was 99% (active); in test [2] (at 50.0 µM), -5.2%. The growth inhibition in test [3] (setting [7]) is 1%; in test [3] (setting [8]), 95% (active); in test [3] (at 50.0 µM) it was 61.7%; in test [4] (setting [7]), 9%; in test [4] (setting [8]), 99% (active); in test [4] (at 50.0 µM), -26.6%. The growth inhibition in test [5] (setting [7]) was -7%; in test [5] (setting [8]) it was 99% (active); in test [5] (at 50.0 µM), 5.75%; in test [6] (setting [7]), 0%; in test [6] (setting [8]), 99% (active); in test [6] (at 50.0 µM) it was 44.1%.
Consider `NC(C(=O)O)C1=CCCCCC1` (stereo not given), for which the growth inhibition was 2% in test [1] (setting [7]); -6% in test [1] (setting [8]); 49.5% in test [1] (at 50.0 µM); 20% in test [2] (setting [7]); 66% in test [2] (setting [8]); 13.8% in test [2] (at 50.0 µM). Also, the growth inhibition in test [3] (setting [7]) is 6%; in test [3] (setting [8]), -1%; in test [3] (at 50.0 µM), 9.35%; in test [4] (setting [7]), 12%; in test [4] (setting [8]) it was 54%; in test [4] (at 50.0 µM) it was -6.65%. Besides, the growth inhibition is 63% in test [5] (setting [7]); 98% (active) in test [5] (setting [8]); -5.95% in test [5] (at 50.0 µM); -3% in test [6] (setting [7]); -4% in test [6] (setting [8]); 15.4% in test [6] (at 50.0 µM).
For the compound `CC(=O)Oc1c([N+](=O)[O-])cc(-c2ccccc2)cc1[N+](=O)[O-]`, the growth inhibition is 18% in test [1] (setting [7]); 99% (active) in test [1] (setting [8]); 78.2% (active) in test [1] (at 50.0 µM); 20% in test [2] (setting [7]); 100% (active) in test [2] (setting [8]); 56.1% in test [2] (at 50.0 µM). In addition, the growth inhibition in test [3] (setting [7]) was 21%; in test [3] (setting [8]) it was 99% (active); in test [3] (at 50.0 µM), 66.3%; in test [4] (setting [7]), 9%; in test [4] (setting [8]), 99% (active); in test [4] (at 50.0 µM), 47.5%. Moreover, the growth inhibition in test [5] (setting [7]) is 21%; in test [5] (setting [8]) it was 99% (active); in test [5] (at 50.0 µM) it was 62.1%; in test [6] (setting [7]), 6%; in test [6] (setting [8]), 99% (active); in test [6] (at 50.0 µM), 84.6% (active).
On to `CC1=CC(=O)C(O)=C/C1=C\C=C\c1ccccc1`, for which the growth inhibition in test [1] (setting [7]) is 15%; in test [1] (setting [8]) it was 98% (active); in test [1] (at 50.0 µM), 99.2% (active); in test [2] (setting [7]) it was 23%; in test [2] (setting [8]), 99% (active); in test [2] (at 50.0 µM), 99% (active). For the same compound, the growth inhibition in test [3] (setting [7]) is 26%; in test [3] (setting [8]), 99% (active); in test [3] (at 50.0 µM), 49.4%; in test [4] (setting [7]) it was 6%; in test [4] (setting [8]), 97% (active); in test [4] (at 50.0 µM), 98.8% (active). Further, the growth inhibition in test [5] (setting [7]) is 11%; in test [5] (setting [8]) it was 98% (active); in test [5] (at 50.0 µM) it was 99% (active); in test [6] (setting [7]), 50%; in test [6] (setting [8]) it was 98% (active); in test [6] (at 50.0 µM) it was 99.2% (active).
For `CC(C)=CN(C)C` (tested in a mixture with another compound), the growth inhibition in test [1] (setting [7]) is -120%; in test [1] (setting [8]), 87% (active); in test [1] (at 50.0 µM), 93.5% (active); in test [2] (setting [7]) it was -36%; in test [2] (setting [8]), 91% (active); in test [2] (at 50.0 µM) it was 96.7% (active). The growth inhibition in test [3] (setting [7]) is -42%; in test [3] (setting [8]), 89% (active); in test [3] (at 50.0 µM) it was 91.7% (active); in test [4] (setting [7]) it was -55%; in test [4] (setting [8]) it was 97% (active); in test [4] (at 50.0 µM), 98.4% (active). The growth inhibition was -68% in test [5] (setting [7]); 83% (active) in test [5] (setting [8]); 91.2% (active) in test [5] (at 50.0 µM); -113% in test [6] (setting [7]); 95% (active) in test [6] (setting [8]); 95.8% (active) in test [6] (at 50.0 µM).
